From PubChem BioAssay
BRCA1 expr up: activators of BRCA1 expression. 380,000 compounds, 1.1% hits. MCF7-BRCA1-FFLuc reporter, luminescence, 48 h; response scale: scaled: vehicle 0%, 10 µM genistein 100%. Potency, µM (top dose mostly 46.1 µM), usual class: activators; also: nearly all actives have a fitted effect of over 80% in size
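Luminescence from a BRCA1-driven firefly luciferase in MCF7 cells was read after 48 h compound exposure at 37 C. Data normalized against DMSO and a 10microM genistein activation control, then curve-fitted across the titration.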
Nrf2 inh: Nrf2 pathway inhibition; Potency, µM (series often up to 46 µM), most hits filed as inhibitors; A549 ARE-Fluc reporter, luciferase luminescence, 18-24 h; 360,000 compounds, 2.1% hits; AID 504444; also: nearly all actives have a fitted effect of over 60% in size
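A549 ARE_Fluc cells (5000/well, 5% FBS OPTI-MEM) pre-incubated 2 h, then treated with compounds 18-24 h at 37C/5% CO2 in concentration-response. CellTiter-Fluor viability read first; BugLite luciferase luminescence after 15 min at room temperature gives Nrf2 activity.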
IL2 activator: IL-2 activation; AID 652025; activation, % (series mostly up to about 46 µM); IL-2 activation reporter assay, cell-based qHTS; stimulated with anti-CD3/CD4/CD28 beads; in transgenic mouse T cells; 360,000 compounds, 0.065% hits; in the data active = activation above about 50%; inconclusive = mostly about 30% to 49%
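Readout: EGFP and DsRed signals by fluorescent plate cytometry. Unstimulated transgenic mouse T cells received compound 60 min before antibody-bead stimulation, then incubated 18 h at 37 degrees C.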
p53 reactivation: mutant p53 re-activation in reporter cells; 320,000 compounds, 0.063% hits; Potency, µM (titrated, usually from 92.2 µM), actives largely listed as activators; H1299 p53-A138V BP100-luciferase reporter, luminescence, 24 h; also: nearly all actives have a fitted effect of over 45% in size
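p53-null H1299 cells stably carrying temperature-sensitive p53-A138V and a BP100-luciferase reporter were pinned with compounds (4-point, 1:5 series) and held 24 hrs at 37 deg C. Luminescence was read 10 min after detection reagent.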
Nrf2 activator: activates Nrf2 signaling; AREc32 ARE-luciferase reporter (MCF7-derived line), luminescence, 24 h; 410,000 compounds, 0.31% hits; Potency, µM (top dose mostly 46.1 µM), actives largely listed as activators; also: nearly all actives have a fitted effect of over 65% in size
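Each well held 1000 AREc32 cells, which were incubated with compound for 24 hr at 37 deg C after overnight attachment, and ARE reporter activity was quantified by firefly luciferase luminescence.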
A549 tox-1: A549 cytotoxicity, counter-screen for Nrf2 inhibitors; A549 ARE-Fluc cells, CellTiter-Fluor viability, 18-24 h; Potency, µM (top dose mostly 46 µM), most hits filed as inhibitors; 390,000 compounds, 0.16% hits
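Cytotoxicity counterscreen: CellTiter-Fluor fluorescence was measured in A549 ARE_Fluc cells after 18-24 h of compound exposure in a concentration series. The subsequent BugLite luminescent read reports ARE-luciferase activity.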
FLuc counter 3: counter-screen for Nrf2 inhibitors: firefly luciferase enzyme inhibition; shares compounds with Nrf2 inh; purified firefly luciferase, luminescence inhibition; Potency, µM (series often up to 57.5 µM), hits mostly inhibitors; 1,400 compounds, 4% hits; AID 720522; also: nearly all actives have a fitted effect of over 65% in size
Target sequence (P08659 whole entry, looked up): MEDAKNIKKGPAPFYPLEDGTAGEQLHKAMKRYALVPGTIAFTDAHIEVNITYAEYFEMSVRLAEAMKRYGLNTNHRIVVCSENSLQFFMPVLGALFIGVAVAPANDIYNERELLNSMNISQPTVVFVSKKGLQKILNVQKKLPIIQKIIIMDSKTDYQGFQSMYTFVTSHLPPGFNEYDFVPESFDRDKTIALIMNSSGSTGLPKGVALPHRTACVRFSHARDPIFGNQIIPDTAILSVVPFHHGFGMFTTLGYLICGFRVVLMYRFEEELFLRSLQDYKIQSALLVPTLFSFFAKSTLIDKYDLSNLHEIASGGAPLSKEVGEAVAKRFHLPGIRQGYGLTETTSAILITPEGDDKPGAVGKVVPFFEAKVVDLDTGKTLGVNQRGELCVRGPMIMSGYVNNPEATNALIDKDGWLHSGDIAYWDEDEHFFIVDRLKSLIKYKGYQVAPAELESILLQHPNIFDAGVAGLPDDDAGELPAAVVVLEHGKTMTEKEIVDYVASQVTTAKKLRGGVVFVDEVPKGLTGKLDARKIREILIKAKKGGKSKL
A549 tox-2: A549 cytotoxicity, Nrf2 inhibitor counterscreen. Potency, µM (titrated, usually from 46.1 µM), actives largely listed as inhibitors. A549 ARE-Fluc cells, cytotoxicity counterscreen. shares compounds with Nrf2 inh. 1,400 compounds, 2% hits;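 also: cells exposed to compounds for 18 to 24 hours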
ARE-Fluc inh: confirmation of Nrf2 inhibitors in A549 ARE reporter cells; shares compounds with Nrf2 inh; A549 ARE-firefly luciferase reporter, luminescence; Potency, µM (highest dose often 46.1 µM), hits mostly inhibitors; 1,400 compounds, 74% hits; also: nearly all actives have a fitted effect of over 65% in size
A number is an active result; [ ] = remark or other dose. The list is not random: actives were taken first. Their share in the collection is about 3.2%. Unless noted, calls follow the shape of the dose curve; as a rule, active = well fitted curve in the direction sought with a large enough effect; inconclusive = small, poorly fitted or top-dose-only effect, or another doubt; inactive = no such curve, though single readings can be large; an effect the other way counts as inactive or inconclusive.

Results for COc1ccc(CNC(C)(C)C)cc1Cl ?
BRCA1 expr up: inactive; Nrf2 inh: inactive; IL2 activator: inactive; p53 reactivation: inactive; Nrf2 activator: inactive; A549 tox-1: inactive

What do the screens show for `NC(=O)c1cc2ccccc2o/c1=N\NC(=O)c1ccc(F)cc1`?
BRCA1 expr up: inactive; Nrf2 inh: inconclusive; IL2 activator: inactive; p53 reactivation: inactive; Nrf2 activator: inconclusive; A549 tox-1: inactive

What do the screens show for `O=S(=O)(c1ccc(-c2csc(=Nc3ccc(OC(F)(F)Cl)cc3)n2CCCO)cc1)N1CCCC1`?
Nrf2 inh: 6.5µM; Nrf2 activator: inactive; A549 tox-1: inconclusive; FLuc counter 3: inactive; A549 tox-2: inconclusive; ARE-Fluc inh: 7.3µM

Results for Cc1ccc2c(c1)c1c(c(=O)n(-c3ccccc3)c(=O)n1CC(=O)c1ccc(F)cc1)n2C ?
BRCA1 expr up: inactive; Nrf2 inh: inactive; Nrf2 activator: inactive; A549 tox-1: inactive

Results for O=C(NCC(c1cccnc1)N1CCc2ccccc21)C(=O)Nc1ccccc1F (centres undefined) ?
Nrf2 inh: inconclusive; Nrf2 activator: inactive; A549 tox-1: inactive

How did COc1ccc(-n2nnnc2SCC(=O)N2CCOCC2)cc1 do in these assays?
BRCA1 expr up: inactive; Nrf2 inh: inconclusive; IL2 activator: inactive; p53 reactivation: inactive; Nrf2 activator: inactive; A549 tox-1: inactive

What do the screens show for `COC(=O)c1ccc2c(c1O)C(=O)c1ccccc1C2=O`?
BRCA1 expr up: inactive; Nrf2 inh: 3.3µM; IL2 activator: inactive; p53 reactivation: inconclusive; Nrf2 activator: inactive; A549 tox-1: inconclusive; FLuc counter 3: 11µM; A549 tox-2: 3.7µM; ARE-Fluc inh: 3.7µM

How did O=C(Nc1cc(Cl)cc(Cl)c1)c1cc(S(=O)(=O)NC2CCCC2)ccc1F do in these assays?
Nrf2 activator: inactive; A549 tox-1: inactive

What do the screens show for `COc1ccc(CC(=O)Nc2cc(S(=O)(=O)N3CCCCC3)ccc2C)cc1OC`?
BRCA1 expr up: inactive; Nrf2 inh: 4.1µM; IL2 activator: inactive; p53 reactivation: inactive; Nrf2 activator: inactive; A549 tox-1: inconclusive; FLuc counter 3: inactive; A549 tox-2: inactive; ARE-Fluc inh: 7.3µM

What do the screens show for `O=C(CN1C(=O)c2ccccc2S1(=O)=O)c1ccc2c(c1)OCCCO2`?
BRCA1 expr up: inactive; Nrf2 inh: 0.18µM; IL2 activator: inactive; p53 reactivation: inactive; Nrf2 activator: inactive; A549 tox-1: inactive; FLuc counter 3: inactive; A549 tox-2: inactive; ARE-Fluc inh: 8.2µM

Results for CCOC(=O)c1[nH]c2c(c1Cc1ccccc1OC)C(=O)CC(c1ccc(OCC)cc1)C2 (centres undefined) ?
Nrf2 inh: inconclusive; Nrf2 activator: inactive; A549 tox-1: inactive

Results for Cc1ccc(S(=O)(=O)n2nc(OC(=O)c3ccccc3C)cc2N)cc1 ?
BRCA1 expr up: inactive; Nrf2 inh: 5.8µM; IL2 activator: inactive; p53 reactivation: inactive; Nrf2 activator: inactive; A549 tox-1: inactive; FLuc counter 3: inactive; A549 tox-2: inactive; ARE-Fluc inh: 2.3µM

How did COc1cccc(CN(C)C(=O)CNC(=O)c2ccc(-c3ccccc3)cc2)c1OC do in these assays?
BRCA1 expr up: inactive; Nrf2 inh: 4.6µM; IL2 activator: inactive; p53 reactivation: inactive; Nrf2 activator: inactive; A549 tox-1: inactive; FLuc counter 3: inactive; A549 tox-2: inactive

Results for COc1ccc(OC)c(NC(=O)N2CCN(S(=O)(=O)c3ccc4c(ccn4C)c3)CC2)c1 ?
BRCA1 expr up: inactive; Nrf2 activator: inactive; A549 tox-1: inactive

What do the screens show for `COC(=O)C1(C(=O)OC)C[C@H](c2ccc(OC)cc2)N(Cc2ccccc2OC)[C@@H]1c1cccs1`?
IL2 activator: inactive

How did Cn1c(-c2ccccn2)[n+](C)c2ccccc21 do in these assays?
BRCA1 expr up: inactive; Nrf2 inh: 5.2µM; IL2 activator: inactive; p53 reactivation: inactive; Nrf2 activator: inactive; A549 tox-1: inactive; FLuc counter 3: inactive; A549 tox-2: inactive; ARE-Fluc inh: 10µM

Results for O=C1c2ccc(Oc3ccc([N+](=O)[O-])cc3)cc2C(=O)N1CCCO ?
BRCA1 expr up: inactive; Nrf2 inh: 4.1µM; IL2 activator: inactive; p53 reactivation: inactive; Nrf2 activator: inactive[9.22 µM]; A549 tox-1: inactive; FLuc counter 3: inactive; A549 tox-2: inactive; ARE-Fluc inh: inconclusive

What do the screens show for `COc1ccc(/C=C/c2cnc3ccccc3n2)cc1OC`?
BRCA1 expr up: inactive

Results for COc1cc2c(cc1OC)C(COc1ccccc1OC)N(C(=O)CC(C)C)CC2 (centres undefined) ?
BRCA1 expr up: inactive; Nrf2 activator: inactive; A549 tox-1: inactive

How did Cc1cc(C[n+]2ccccc2)c2nsnc2c1 do in these assays?
BRCA1 expr up: inactive; Nrf2 inh: inconclusive; IL2 activator: inactive; p53 reactivation: inactive; Nrf2 activator: inactive; A549 tox-1: inactive; FLuc counter 3: inactive; A549 tox-2: inactive; ARE-Fluc inh: 2.6µM

What do the screens show for `COc1cc(OC)c(/C=C/c2cc[n+](C)c3ccccc23)c(OC)c1`?
BRCA1 expr up: inactive; FLuc counter 3: inactive; A549 tox-2: inactive; ARE-Fluc inh: 3.7µM

How did CCOc1ccccc1NC(=O)Cn1c(=O)n(-c2ccc(C)c(C)c2)c(=O)c2oc3ccccc3c21 do in these assays?
Nrf2 inh: inactive; Nrf2 activator: inactive; A549 tox-1: inactive

Results for CC(C)Cn1c(C(C)C)nc([N+](=O)[O-])c1S(=O)(=O)c1ccc(F)cc1 ?
BRCA1 expr up: inactive; Nrf2 inh: 9.2µM; IL2 activator: inactive; p53 reactivation: inactive; Nrf2 activator: 22µM; A549 tox-1: inconclusive; FLuc counter 3: inactive; A549 tox-2: inactive; ARE-Fluc inh: inactive

Results for COc1ccc(-c2nc3c4c(ncn3n2)-c2ccccc2CC42CCCC2)cc1 ?
BRCA1 expr up: inactive; Nrf2 inh: inactive; IL2 activator: inactive; p53 reactivation: inactive; Nrf2 activator: inactive; A549 tox-1: inactive

How did Cc1ccccc1C(=O)N1CCN(c2ccc(NC(=O)c3ccc4c(c3)OCO4)cc2)CC1 do in these assays?
BRCA1 expr up: inactive; Nrf2 inh: 9.2µM; IL2 activator: inactive; p53 reactivation: inactive; Nrf2 activator: inactive; A549 tox-1: inactive; FLuc counter 3: inactive; A549 tox-2: inactive; ARE-Fluc inh: 7.3µM
